NIH3T3 tox: cytotoxic compounds in NIH 3T3 cells | NIH 3T3 viability, CellTiter-Glo ATP luminescence, 48-72 h | Potency, µM (highest dose often 96.7 µM), actives largely listed as inhibitors | hit rate 4.3% among 94,000 | AID 1345082; further: nearly all actives have a fitted effect of over 55% in size
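Cytotoxicity was measured by CellTiter-Glo ATP luminescence after 48 or 72 h compound exposure at 37 °C. Mouse NIH 3T3 fibroblasts were seeded at 400 cells/well and dosed by 23 nL pin transfer.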
FLuc inh: blocks purified firefly luciferase enzyme activity; Potency, µM (highest dose often 115 µM), actives largely listed as inhibitors; P08659; purified P. pyralis luciferase, luminescence, biochemical; hit rate 2.5% among 76,000; further: nearly all actives have a fitted effect of over 65% in size
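FLuc 10nM, D-luciferin 10uM, ATP 10uM, Mg acetate 10mM, Tris acetate pH 7.5, Tween/BSA; cpd qHTS; enzyme added last; CCD luminescence.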
HEK cytotox: HEK 293 cell cytotoxicity; HEK 293 viability, ATP luminescence (CellTiter-Glo), 48-72 h; hit rate 6.6% among 94,000; Potency, µM (series often up to 115 µM), usual class: inhibitors; further: nearly all actives have a fitted effect of over 60% in size
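CellTiter-Glo luminescence (cellular ATP) was read after 48 or 72 hr of compound exposure at 37 degree Celsius. Cells were HEK 293 plated at 250 cells/well.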
GPT2 inh: inhibitors of human GPT2 alanine aminotransferase. Potency, µM (top dose mostly 57.7 µM), most hits filed as inhibitors. Recombinant GPT2, coupled pyruvate oxidase/HRP Amplex Red fluorescence. hit rate 0.25% among 100,000; further: nearly all actives have a fitted effect of over 60% in size
Target sequence (Q8TD30 whole entry, looked up): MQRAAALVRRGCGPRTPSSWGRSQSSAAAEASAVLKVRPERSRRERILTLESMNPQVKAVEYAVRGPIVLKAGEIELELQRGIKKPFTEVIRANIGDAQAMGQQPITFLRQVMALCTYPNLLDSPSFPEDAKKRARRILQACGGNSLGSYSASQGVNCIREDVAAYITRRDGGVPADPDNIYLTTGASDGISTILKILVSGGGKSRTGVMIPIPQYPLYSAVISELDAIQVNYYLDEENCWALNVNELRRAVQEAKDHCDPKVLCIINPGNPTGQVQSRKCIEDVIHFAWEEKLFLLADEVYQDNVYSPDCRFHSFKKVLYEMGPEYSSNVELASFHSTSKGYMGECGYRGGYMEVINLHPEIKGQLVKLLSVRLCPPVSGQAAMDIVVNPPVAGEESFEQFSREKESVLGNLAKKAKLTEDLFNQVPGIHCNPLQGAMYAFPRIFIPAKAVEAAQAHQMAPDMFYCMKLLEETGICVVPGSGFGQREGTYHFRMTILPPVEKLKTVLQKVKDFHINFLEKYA
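Fluorescence read-out: pyruvate from GPT2 turnover coupled to pyruvate oxidase, HRP and Amplex Red (0.2mM ThPP, 0.2U/mL PO and HRP, 50uM Amplex final). Substrates 250uM a-KG, 2mM L-alanine; enzyme 10ng/uL; 30 min RT.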
hNpr1 antagonist: blocks ANP-stimulated signaling of human Npr1 receptor; Potency, µM (highest dose often 46.3 µM), actives largely listed as inhibitors; HEK293 hNpr1 GloSensor cGMP, ANP-stimulated luminescence; hit rate 1.6% among 76,000; calls by dose curve; further: nearly all actives have a fitted effect of over 60% in size
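HEK293 cells stably expressing human Npr1 and cGMP GloSensor pGS-40F, loaded 2 h with 2% GloSensor reagent, given compound 30 min at room temperature. Luminescence read before and 20 min after 0.1 nM hNppA.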
Of the large screens only hits and unclear results are named; the others gave an inactive call. An excerpt weighted towards active compounds, which were near 10% of everything screened. Unless noted, the call rests on the fitted dose curve; in most records, active means well fitted curve in the direction sought with a large enough effect; inconclusive means small, poorly fitted or top-dose-only effect, or another doubt; inactive means no such curve, though single readings can be large; an effect the other way counts as inactive or inconclusive.

CN1C(=O)CO[C@H](c2ccc(NC(=O)c3cccc(C#N)c3)cc2)[C@H]1CO	none
Cn1ccc2c(C(=O)NCCc3cnc[nH]3)nc(-c3cccc(CO)c3)cc21	NIH3T3 tox inconclusive, HEK cytotox inconclusive
O=C(C1CCCC1)N1CC2(CCN(Cc3c[nH]c4ccccc34)CC2)Cc2ccccc21	NIH3T3 tox 13µM, HEK cytotox 20µM (no result: FLuc inh, hNpr1 antagonist)
CC1Oc2ccc(NC(=O)Cc3ccc(F)cc3)cc2CN(CC2CC2)C1=O (configuration not stated)	NIH3T3 tox inconclusive, HEK cytotox 39.8µM
O=C(C1CCCC1)N1CC2(CCN(CC3CC3)C2)Cc2ccccc21 (configuration not stated)	NIH3T3 tox 45µM, HEK cytotox 25µM, GPT2 inh inconclusive (no result: FLuc inh, hNpr1 antagonist)
COc1ccc(NC(=O)[C@@H]2C[C@@H](c3cccc(C(F)(F)F)c3)N(CC3CCOCC3)C2)cc1	NIH3T3 tox inconclusive, HEK cytotox inconclusive
O=C(N[C@H]1CCN2C(=O)c3cc(-c4ccccc4)ccc3NC(=O)[C@H]12)c1cccc(F)c1	NIH3T3 tox inconclusive, FLuc inh inconclusive, HEK cytotox 89µM
O=C(Cc1c[nH]c2ncc(-c3ccc(F)cc3)cc12)NCc1cccnc1	NIH3T3 tox inconclusive, FLuc inh inconclusive, HEK cytotox inconclusive, hNpr1 antagonist inconclusive
c1cncc(Nc2cc3c(cn2)CN(Cc2ccsc2)CCN3)c1	NIH3T3 tox inconclusive, FLuc inh 20µM, HEK cytotox inconclusive
O=C(c1ccccc1Cl)N1CCN(c2nccc(Nc3ccccc3F)n2)CC1	NIH3T3 tox inconclusive, HEK cytotox inconclusive (no result: FLuc inh, hNpr1 antagonist)
O=C1NC(=NC2CCCC2)C2(CCN(Cc3ccsc3)C2)N1c1cc(F)cc(F)c1 (configuration not stated)	NIH3T3 tox inconclusive, HEK cytotox inconclusive (no result: FLuc inh, hNpr1 antagonist)
Cn1ncc2c(C(=O)NCCCc3ccccc3)cc(-c3ccc(Cl)nc3)nc21	none (no result: FLuc inh, hNpr1 antagonist)
O=C(Nc1ccc2ncnc(N3CCCCC3)c2c1)c1ccsc1	NIH3T3 tox 25µM, HEK cytotox 40µM, GPT2 inh inconclusive
Cn1nc(C(=O)NC2CCCc3c2[nH]c2ccccc32)c2ccccc2c1=O (configuration not stated)	NIH3T3 tox inconclusive, HEK cytotox 35µM
Cc1noc2c(NCCN(C)C)cc(-c3ccc(Cl)cc3)nc12	NIH3T3 tox 25µM, HEK cytotox 45µM
O=C1N(C2CCOCC2)C[C@H]2CN(Cc3ccc(C(F)(F)F)cc3)CCN12	HEK cytotox inconclusive, hNpr1 antagonist inconclusive
O=C(O)COc1ccc(-c2nccc3c2C(=O)N(Cc2c[nH]c4ccccc24)CC(COc2ccc(F)cc2F)O3)cc1 (configuration not stated)	NIH3T3 tox inconclusive, FLuc inh 45µM
CC1(c2ccccc2)N(Cc2ccc(O)cc2)C(=O)OC12CCN(CC1CC1)CC2 (configuration not stated)	NIH3T3 tox 79µM, HEK cytotox inconclusive
COCCNC(=O)c1cn2cc(-c3ccc(C)cc3)sc2n1	NIH3T3 tox inconclusive, HEK cytotox 100µM (no result: FLuc inh, hNpr1 antagonist)
Cc1nn(-c2ccccc2)c2c1C(C1CC1)N(CC1CN(C(=O)C3CC3)C1)C2=O (configuration not stated)	NIH3T3 tox 10µM, HEK cytotox inconclusive (no result: FLuc inh, GPT2 inh, hNpr1 antagonist)
COc1ccccc1Nc1ccnc(N2CCC(C(=O)NCC(F)F)CC2)n1	NIH3T3 tox inconclusive, HEK cytotox inconclusive (no result: FLuc inh, hNpr1 antagonist)
CC(C)(C)c1ccc(C(=O)Nc2ccc(C(O)[C@H]3COCC(=O)N3Cc3ccccn3)cc2)cc1 (some centres not stated)	NIH3T3 tox inconclusive, FLuc inh 16µM, HEK cytotox inconclusive
COc1ccc(-c2cc(N3CCC(NC(=O)Cc4ccccc4C)CC3)n[nH]2)cc1	NIH3T3 tox inconclusive, HEK cytotox inconclusive
O=C(NCc1cccnc1)c1ccc2nnc(Cc3ccco3)n2c1	none (no result: FLuc inh, hNpr1 antagonist)
CS(=O)(=O)N1CCC2(CC1)CC(CC(=O)N1CCC(Cc3ccccc3)CC1)CCO2 (configuration not stated)	HEK cytotox inconclusive (no result: FLuc inh, hNpr1 antagonist)
Cc1noc(C)c1-c1cc2cc(CO)oc2c(NC2CCN(C)CC2)n1	NIH3T3 tox 45µM, HEK cytotox inconclusive
O=C(N1CCC(Cc2nc(-c3ccc(F)cc3)no2)CC1)C1(c2ccccc2)CC1	NIH3T3 tox inconclusive, HEK cytotox inconclusive, hNpr1 antagonist inconclusive
COc1ccc(CNC[C@H]2O[C@H](Cc3cc(-c4cccc(O)c4)on3)CC[C@@H]2O)cc1	NIH3T3 tox inconclusive, HEK cytotox inconclusive
COc1cccc(-c2cn3cc(C(=O)N4CCOCC4)nc3s2)c1	none (no result: FLuc inh, hNpr1 antagonist)
O=C(NCCc1ccccc1)c1ccc2nnc(-c3ccoc3)n2c1	HEK cytotox inconclusive (no result: FLuc inh, hNpr1 antagonist)
O=C(c1ccccc1Cl)N1CCCC(c2nn(-c3cccc(Cl)c3)c(=O)[nH]2)C1 (configuration not stated)	NIH3T3 tox 35µM, HEK cytotox 35µM
COC(=O)C1=C(C)N=C2SC=C(CC(=O)NCC3CC3)N2C1c1ccccc1OC (configuration not stated)	HEK cytotox inconclusive
Cc1ccc(-c2cc3c(=O)n(CCNC(=O)c4cc(F)ccc4F)ccn3n2)c(C)c1	FLuc inh inconclusive
CN1CCCC2(C1)CN(Cc1cccnc1)c1ccc(C(=O)Nc3ccccc3)cc12 (configuration not stated)	NIH3T3 tox 89µM, HEK cytotox inconclusive
COc1ccc(-c2cn3cc(C(=O)N4CCOCC4)nc3s2)cc1	NIH3T3 tox inconclusive, HEK cytotox 63.1µM (no result: FLuc inh, hNpr1 antagonist)
CC(=O)N1CC(CN2C(=O)c3c(c(C)nn3-c3ccccc3)C2C2CC2)C1 (configuration not stated)	NIH3T3 tox 22µM, HEK cytotox inconclusive (no result: FLuc inh, GPT2 inh, hNpr1 antagonist)
CCc1ccc(CNC(=O)c2ccc3c(c2)N(CC)C2CCCCCN2C3=O)cc1 (configuration not stated)	NIH3T3 tox inconclusive, HEK cytotox inconclusive
O=C1CN(Cc2ccc(-c3cc(F)cc(F)c3)cc2)CCN1c1nccc(Cl)n1	NIH3T3 tox inconclusive, HEK cytotox 45µM
Fc1ccc(CNC[C@H]2Cn3c(-c4ccc(Cl)cc4)cnc3CO2)cc1	NIH3T3 tox inconclusive, HEK cytotox 79µM, hNpr1 antagonist inconclusive
CC(C)NC(=O)c1nc(-c2ccc(Cl)cc2Cl)c2cnccn12	NIH3T3 tox inconclusive, HEK cytotox inconclusive (no result: FLuc inh, hNpr1 antagonist)
CCOc1cc2c(cn1)NCCN(Cc1ccccc1OC)C2	NIH3T3 tox inconclusive, HEK cytotox inconclusive
CN1CCN(C(=O)c2cn3cc(-c4ccc(F)cc4)sc3n2)CC1	NIH3T3 tox 79.4µM, HEK cytotox inconclusive (no result: FLuc inh, hNpr1 antagonist)
O=C(Nc1ccc2ncnc(N3CCCCC3)c2c1)c1cc(F)ccc1F	NIH3T3 tox inconclusive, HEK cytotox inconclusive

Screening data as filed in PubChem BioAssay.
